The record followed here is PubChem BioAssay (NCATS).

The target in experiment [1] is Transient receptor potential cation channel subfamily V member 1 (Homo sapiens) (UniProt Q8NER1). Briefly: HTS Assay for Compounds that Act as Enhancers of the Vanilloid Receptor 1 (AID 488979). Note: 0% is about no effect. The gist of the method: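 Calcium influx kinetics via Fluo-8 (480/520 nm) in TRPV1-expressing cells, 2000/well cultured overnight at 35.5C. Compound-alone read 3 min (agonist phase), followed by EC20 capsaicin challenge for 2 min (enhancer phase).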

For experiment [2], the target named is Thyrotropin receptor (Homo sapiens) (UniProt P16473). Briefly: qHTS Assay for Antagonists of the Thyroid Stimulating Hormone Receptor (AID 488980). Note: series mostly up to about 58 µM; 0% is about no effect. Summed up: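 HEK293 cells transfected with human TSHR, suspended in HEPES-buffered HBSS with 70 uM RO 20-1724, were treated with compounds plus TSH at EC80 (4 nM final). cAMP was measured by competitive HTRF (cryptate anti-cAMP antibody, cAMP-d2 acceptor).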
Background: Quantitative high-throughput screening tests each substance at several concentrations.

Experiment [3] deals with D(1A) dopamine receptor (Homo sapiens) (UniProt P21728). Nature of the experiment: HTS Assay for Allosteric Agonists of the Human D1 Dopamine Receptor: Primary Screen for Agonists (AID 488981). Note: 0% is about no effect. Summed up: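 Calcium flux in an inducible, force-coupled HEK293 Trex D1 line (overnight at 30 C): agonist mode is the 180 s kinetic read after compound; potentiator mode is the following 180 s read after dopamine at EC20.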

Experiment [4] shares this target. Briefly: HTS Assay for Allosteric Agonists of the Human D1 Dopamine Receptor: Primary Screen for Antagonists (AID 488983).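 Note: calcium flux response to an EC80 dopamine challenge measured with no-wash dye; nearly all actives have a fitted effect of over 65% in size.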 Note: potency is the fitted concentration of half-maximal effect. The gist of the method: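 Calcium flux readout, no-wash dye, inducible HEK293 T-REx D1 line (force-coupled). Compound added after 10 s baseline, 180 s kinetic read; then dopamine at EC80, further 180 s read.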
Experiment [5] in a line: Validation screen for small molecules that induce genotoxicity in human embryonic kidney (HEK293T) cells expressing luciferase-tagged ELG1 (AID 493106). Note: 0% is about no effect. Summed up:
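qHTS format; 2,000 HEK293T ELG1-luc cells/well; 23 nL compound via pin tool; 16 hr, 37 °C/5% CO2; ONE-Glo, 30 min RT; luminescence read.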

Experiment [6] concerns the target ATPase family AAA domain-containing protein 5 (Homo sapiens) (UniProt Q96QE3). Briefly: Validation screen for small molecules that inhibit ELG1-dependent DNA repair in human embryonic kidney (HEK293T) cells expressing luciferase-tagged ELG1 (AID 493107). Note: nearly all actives have a fitted effect of over 70% in size. Note: potency is the fitted concentration of half-maximal effect. Summed up:
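ELG1-luciferase HEK293T reporter; 5-fluorouridine + compound/DMSO, 16 hr, 37 °C, 5% CO2; ONE-Glo 30 min RT; luminescence read, qHTS format.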

Experiment [7] concerns the target Thyrotropin-releasing hormone receptor (Homo sapiens) (UniProt P34981). Briefly: qHTS for Small Molecule Agonists and Allosteric Enhancers of Human TRH Receptor: Validation Screen for Agonists (AID 493127;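 active = calcium activation more than 3 SD above the typical response in the agonist read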;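 note: intracellular calcium rise by fluo-8 fluorescence before TRH EC20 addition; 0% is about no effect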). As to conditions: TRH receptor agonist cell assay; at 2 µM; stronger effect = higher value. The gist of the method: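 Read-out: intracellular calcium release measured kinetically by FDSS (fluo-8, ex 480/em 530 nm), 1 reading/s after a 10-cycle baseline. TRHR cells, 2000/well, cultured 18 h at 33.5C, dye-loaded at room temp. Compound-evoked positive calcium signal flags agonists.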

The nature of experiment [8]: qHTS for Inhibitors of Cell Surface uPA Generation: Validation Assay (AID 493164).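 Note: RAW 264.7 macrophage cells exposed to compound for 18 h; 0% is about no effect.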 The gist of the method:
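Compounds are titrated over seven points (2.45 nM–38.3 uM final) onto pre-plated RAW 264.7 cells and incubated for 18 h. Retained intracellular ATP, measured with ATP-Lite, indicates blocked lethal factor entry.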

The target in experiment [9] is Galactokinase (Homo sapiens) (UniProt P51570). Briefly: qHTS Validation Assay for Inhibitors of Human Galactokinase (GALK) (AID 493189). Note: 0% is about no effect. The gist of the method: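 GALK (5 nM) with 35 uM ATP and 100 uM galactose in HEPES pH8.0, MgCl2, NaCl, DTT, BSA; 1 h at room temperature. Residual ATP read by Kinase-Glo Plus luminescence after 10 min.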
A short description of experiment [10]: Validation screen for small molecules that induce DNA re-replication in SW480 colon adenocarcinoma cells (AID 504364). Note: 0% is about no effect. Summed up: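 Read-out: total Hoechst intensity of nuclei by fluorescence scanning imager; hits raise the fraction of nuclei with elevated DNA content. Cells received compound for 48 hr at 37 C before a 40 min stain.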
Experiment [11] concerns the target Peptidyl-prolyl cis-trans isomerase NIMA-interacting 1 (Homo sapiens) (UniProt Q13526). Briefly: qHTS Validation Assay to Find Inhibitors of Pin1 (AID 504536; active = well fitted inhibition curve with a large enough effect in the polarisation, with a control signal flat, not every such curve was filed as active; the % refers to the polarisation;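 note: 0% = full Pin1 enzyme wells and -100% = no-enzyme wells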). Summed up: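 Fluorescence polarization competition: compounds (titration) displace HiFluor-488-labeled Pin1-1b peptide from Pin1 (0.3 uM final) in pH 7.5 HEPES buffer with DTT, 10 min at room temperature; %Activity normalized to no-enzyme wells, curves fitted.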

The target in experiment [12] is Phosphoglycerate kinase, glycosomal (Trypanosoma brucei brucei) (UniProt P07378). Nature of the experiment: qHTS Validation Assay to Find Inhibitors of Phosphoglycerate Kinase (AID 504547).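 Note: control wells lack PGK and mark full inhibition.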 The gist of the method:
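Luminescence end-point (Kinase-Glo Plus, 10 min) after a 60 min room-temperature coupled reaction. GAPDH at 100nM final supplies 1,3-BPG to PGK. Buffer: 100mM TEA pH 7.6, 5mM MgCl2, 0.01% Tween-20. Wells lacking PGK served as controls.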

In experiment [13] the target is phosphoglycerate mutase (Leishmania major) (UniProt Q4Q090). Nature of the experiment: qHTS Validation Assay to Find Inhibitors of Phosphoglycerate Mutase (AID 504548).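 Note: end-point luminescence from Kinase-GloPlus after the PGAM reaction; series mostly up to about 58 µM; % is set by controls: 0 for no effect and ±100 for the full control effect.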 The conditions noted are these: Potency: inhibition qHTS. Summed up:
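Inhibition of L. major PGAM was assessed by Kinase-GloPlus luminescence following a 45-minute room-temperature reaction with enzyme at 1.25nM final.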

In experiment [14] the target is Ubiquitin carboxyl-terminal hydrolase 1 (Homo sapiens) (UniProt O94782). Briefly: Inhibitors of USP1/UAF1: Pilot qHTS (AID 504865).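 Note: rhodamine fluorescence freed from ubiquitin-rhodamine substrate followed over time; top concentration of the series differs between compounds; % is set by controls: 0 for no effect and ±100 for the full control effect; nearly all actives have a fitted effect of over 35% in size.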 The gist of the method: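 USP1/UAF1 complex (1nM) preincubated with compound 15 min at room temperature, then Ub-Rho substrate (150nM final) added. Fluorescence read kinetically at 480/540 nm, 6 reads every 60 seconds. Buffer: 50mM HEPES pH 7.8, 0.5mM EDTA, 0.1 mg/ml BSA, 1mM TCEP, 0.01% Tween-20.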

Experiment [15] can be described thus: qHTS for Inhibitors of ATXN expression: Validation of Cytotoxic Assay (AID 588349). Note: % is set by controls: 0 for no effect and ±100 for the full control effect. Summed up: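 Cytotoxicity counter-screen: HEK293 cells exposed to compound titrations, 72 hr, 37 degrees C. Read-out is intracellular ATP (CellTiter Glo luminescence) as a viability measure.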
Experiment [16] can be described thus: qHTS for Inhibitors of ATXN expression: Validation (AID 588378). Note: series mostly up to about 57 µM; % is set by controls: 0 for no effect and ±100 for the full control effect; nearly all actives have a fitted effect of over 75% in size. The gist of the method:
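Luminescence from an ATXN2-FFLuc reporter in HEK293 cells served as read-out after 24 h compound treatment at 37 degrees C; CellTiter-Fluor fluorescence was recorded first to assess viability.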

A short description of experiment [17]: Nrf2 qHTS screen for inhibitors: Validation (AID 493153; active = well fitted inhibition curve with a large enough effect in the main read-out, with a control signal flat, not every such curve was filed as active). The conditions noted are these: Potency: luciferase luminescence; viability change: measured here: cytotoxicity max response. The gist of the method:
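Concentration-response test in A549 ARE_Fluc reporter cells (5% FBS OPTI-MEM), compound exposure 18-24 h at 37°C, 5% CO2. Cell viability measured first by CellTiter-Fluor fluorescence; ARE-driven luciferase luminescence then measured as Nrf2 activity.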

Where “and” joins values, the source holds several entries; their conditions need not be identical. Equal entries are not always repeated. Results filed as inconclusive are left out. Calls of active or inactive are those of the source. Unless noted, calls come from the whole dose curve; as a rule, active = well fitted curve in the direction sought with a large enough effect; inconclusive = small, poorly fitted or top-dose-only effect, or another doubt; inactive = no such curve, though single readings can be large; an effect the other way counts as inactive or inconclusive.

Peptidyl-prolyl cis-trans isomerase NIMA-interacting 1 (Homo sapiens), sequence (Q13526 whole entry, looked up): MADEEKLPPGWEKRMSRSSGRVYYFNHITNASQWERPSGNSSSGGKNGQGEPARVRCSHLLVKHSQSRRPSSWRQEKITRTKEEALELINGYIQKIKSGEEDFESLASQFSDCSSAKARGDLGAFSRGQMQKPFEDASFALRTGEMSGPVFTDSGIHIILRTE
ATPase family AAA domain-containing protein 5 (Homo sapiens), sequence (Q96QE3 whole entry, looked up, the tested form may be a part): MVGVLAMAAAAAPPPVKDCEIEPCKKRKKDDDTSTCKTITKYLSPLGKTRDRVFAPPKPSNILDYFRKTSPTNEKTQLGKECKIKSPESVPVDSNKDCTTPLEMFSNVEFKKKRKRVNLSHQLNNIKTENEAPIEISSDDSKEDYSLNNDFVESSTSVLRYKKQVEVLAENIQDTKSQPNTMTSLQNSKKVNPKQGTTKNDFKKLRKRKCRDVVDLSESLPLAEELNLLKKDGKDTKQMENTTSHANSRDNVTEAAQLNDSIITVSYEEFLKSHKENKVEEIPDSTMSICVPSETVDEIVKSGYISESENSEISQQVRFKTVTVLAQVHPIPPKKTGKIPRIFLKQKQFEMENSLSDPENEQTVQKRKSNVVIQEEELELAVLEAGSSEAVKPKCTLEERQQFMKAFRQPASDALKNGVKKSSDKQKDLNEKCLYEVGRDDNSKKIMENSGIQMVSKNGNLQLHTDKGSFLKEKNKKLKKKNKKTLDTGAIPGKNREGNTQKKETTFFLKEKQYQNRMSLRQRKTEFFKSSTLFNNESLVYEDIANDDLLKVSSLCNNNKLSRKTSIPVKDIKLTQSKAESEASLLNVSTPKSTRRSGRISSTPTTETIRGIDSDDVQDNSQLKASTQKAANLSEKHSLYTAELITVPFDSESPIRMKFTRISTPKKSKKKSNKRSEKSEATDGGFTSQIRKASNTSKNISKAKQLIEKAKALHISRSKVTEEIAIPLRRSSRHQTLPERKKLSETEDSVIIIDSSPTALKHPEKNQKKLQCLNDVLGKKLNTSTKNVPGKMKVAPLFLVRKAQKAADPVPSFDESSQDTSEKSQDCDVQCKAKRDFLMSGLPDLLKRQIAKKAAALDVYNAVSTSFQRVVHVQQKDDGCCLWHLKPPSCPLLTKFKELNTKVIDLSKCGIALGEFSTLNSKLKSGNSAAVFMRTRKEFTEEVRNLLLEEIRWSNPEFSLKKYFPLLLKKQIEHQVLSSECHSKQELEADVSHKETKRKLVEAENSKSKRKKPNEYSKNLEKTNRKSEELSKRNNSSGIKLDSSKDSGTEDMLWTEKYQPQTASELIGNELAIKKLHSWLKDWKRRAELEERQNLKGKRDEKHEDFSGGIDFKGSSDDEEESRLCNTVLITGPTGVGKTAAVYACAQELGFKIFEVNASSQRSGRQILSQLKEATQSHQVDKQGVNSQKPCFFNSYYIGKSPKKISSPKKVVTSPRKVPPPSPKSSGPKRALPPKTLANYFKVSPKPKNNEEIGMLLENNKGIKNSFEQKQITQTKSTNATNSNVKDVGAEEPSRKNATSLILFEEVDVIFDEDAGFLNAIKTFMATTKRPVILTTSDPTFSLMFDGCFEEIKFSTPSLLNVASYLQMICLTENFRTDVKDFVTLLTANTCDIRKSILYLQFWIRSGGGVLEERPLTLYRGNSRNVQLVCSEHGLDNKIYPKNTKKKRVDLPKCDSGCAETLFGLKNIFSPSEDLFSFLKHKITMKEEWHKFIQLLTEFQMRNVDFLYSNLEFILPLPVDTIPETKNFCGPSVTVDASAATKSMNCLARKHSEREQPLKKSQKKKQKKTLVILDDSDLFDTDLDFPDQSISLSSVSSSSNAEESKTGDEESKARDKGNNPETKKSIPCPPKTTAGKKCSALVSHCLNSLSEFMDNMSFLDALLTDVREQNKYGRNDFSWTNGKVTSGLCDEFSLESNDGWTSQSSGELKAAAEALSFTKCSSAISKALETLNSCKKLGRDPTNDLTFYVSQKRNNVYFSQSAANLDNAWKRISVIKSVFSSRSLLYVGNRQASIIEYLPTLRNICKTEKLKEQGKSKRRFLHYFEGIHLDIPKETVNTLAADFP
phosphoglycerate mutase (Leishmania major), sequence (Q4Q090 1-553): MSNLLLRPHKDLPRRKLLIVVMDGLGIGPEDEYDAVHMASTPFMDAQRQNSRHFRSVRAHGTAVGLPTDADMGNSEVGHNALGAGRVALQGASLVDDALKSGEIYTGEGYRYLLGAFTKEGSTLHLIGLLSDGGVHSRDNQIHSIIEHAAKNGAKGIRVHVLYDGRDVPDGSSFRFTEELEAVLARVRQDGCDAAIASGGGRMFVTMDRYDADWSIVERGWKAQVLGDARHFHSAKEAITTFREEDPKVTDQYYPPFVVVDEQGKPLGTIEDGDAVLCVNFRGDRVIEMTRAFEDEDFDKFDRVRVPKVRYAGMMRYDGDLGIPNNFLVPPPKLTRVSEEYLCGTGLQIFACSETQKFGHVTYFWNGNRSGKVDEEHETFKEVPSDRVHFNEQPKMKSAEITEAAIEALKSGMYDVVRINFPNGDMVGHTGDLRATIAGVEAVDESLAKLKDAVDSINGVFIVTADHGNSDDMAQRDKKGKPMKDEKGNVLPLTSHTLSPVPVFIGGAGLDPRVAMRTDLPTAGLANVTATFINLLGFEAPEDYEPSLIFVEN
Transient receptor potential cation channel subfamily V member 1 (Homo sapiens), sequence (Q8NER1 whole entry, looked up): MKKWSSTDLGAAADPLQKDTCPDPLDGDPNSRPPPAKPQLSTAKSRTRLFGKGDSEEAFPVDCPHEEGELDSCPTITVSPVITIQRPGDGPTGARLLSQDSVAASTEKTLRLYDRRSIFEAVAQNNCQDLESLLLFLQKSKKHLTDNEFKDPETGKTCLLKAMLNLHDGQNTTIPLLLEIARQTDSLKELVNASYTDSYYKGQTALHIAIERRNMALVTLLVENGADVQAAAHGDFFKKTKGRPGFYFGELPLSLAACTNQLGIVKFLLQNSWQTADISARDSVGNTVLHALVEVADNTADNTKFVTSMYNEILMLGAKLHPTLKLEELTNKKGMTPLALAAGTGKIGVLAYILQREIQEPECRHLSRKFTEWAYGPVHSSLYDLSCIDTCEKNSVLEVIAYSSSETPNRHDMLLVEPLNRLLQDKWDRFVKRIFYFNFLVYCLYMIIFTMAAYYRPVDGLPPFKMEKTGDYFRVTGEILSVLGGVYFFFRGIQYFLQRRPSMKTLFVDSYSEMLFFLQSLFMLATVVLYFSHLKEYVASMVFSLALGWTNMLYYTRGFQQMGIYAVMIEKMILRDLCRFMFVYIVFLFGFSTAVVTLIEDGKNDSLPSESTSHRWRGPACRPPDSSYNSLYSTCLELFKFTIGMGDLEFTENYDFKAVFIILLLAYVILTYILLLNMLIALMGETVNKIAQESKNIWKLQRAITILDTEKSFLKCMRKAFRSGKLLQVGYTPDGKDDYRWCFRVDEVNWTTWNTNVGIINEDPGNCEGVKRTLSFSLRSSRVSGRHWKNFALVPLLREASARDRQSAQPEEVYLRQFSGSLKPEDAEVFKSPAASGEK
Galactokinase (Homo sapiens), sequence (P51570 whole entry, looked up): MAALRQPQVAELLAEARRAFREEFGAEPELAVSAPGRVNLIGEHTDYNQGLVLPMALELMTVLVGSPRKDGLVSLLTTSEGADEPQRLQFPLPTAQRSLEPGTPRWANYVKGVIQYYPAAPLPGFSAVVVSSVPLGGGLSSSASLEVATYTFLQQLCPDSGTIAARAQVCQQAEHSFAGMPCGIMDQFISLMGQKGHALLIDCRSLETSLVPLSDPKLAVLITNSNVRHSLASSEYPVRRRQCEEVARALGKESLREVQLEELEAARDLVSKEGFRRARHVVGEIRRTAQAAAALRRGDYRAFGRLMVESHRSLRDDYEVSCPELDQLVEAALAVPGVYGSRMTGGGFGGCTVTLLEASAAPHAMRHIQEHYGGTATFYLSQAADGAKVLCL
D(1A) dopamine receptor (Homo sapiens), sequence (P21728 whole entry, looked up): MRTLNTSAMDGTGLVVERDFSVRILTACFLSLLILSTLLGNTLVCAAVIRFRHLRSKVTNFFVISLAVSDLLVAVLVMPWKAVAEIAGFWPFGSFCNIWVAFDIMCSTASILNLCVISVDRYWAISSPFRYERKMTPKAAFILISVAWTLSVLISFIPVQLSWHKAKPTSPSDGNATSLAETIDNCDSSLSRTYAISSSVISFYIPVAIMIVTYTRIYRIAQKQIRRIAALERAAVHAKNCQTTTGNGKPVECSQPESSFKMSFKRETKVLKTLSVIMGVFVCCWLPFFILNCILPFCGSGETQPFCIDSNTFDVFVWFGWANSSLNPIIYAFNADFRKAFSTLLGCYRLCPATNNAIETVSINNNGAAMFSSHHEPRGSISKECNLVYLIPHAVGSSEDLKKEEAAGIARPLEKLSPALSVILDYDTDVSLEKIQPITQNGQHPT
Ubiquitin carboxyl-terminal hydrolase 1 (Homo sapiens), sequence (O94782 whole entry, looked up): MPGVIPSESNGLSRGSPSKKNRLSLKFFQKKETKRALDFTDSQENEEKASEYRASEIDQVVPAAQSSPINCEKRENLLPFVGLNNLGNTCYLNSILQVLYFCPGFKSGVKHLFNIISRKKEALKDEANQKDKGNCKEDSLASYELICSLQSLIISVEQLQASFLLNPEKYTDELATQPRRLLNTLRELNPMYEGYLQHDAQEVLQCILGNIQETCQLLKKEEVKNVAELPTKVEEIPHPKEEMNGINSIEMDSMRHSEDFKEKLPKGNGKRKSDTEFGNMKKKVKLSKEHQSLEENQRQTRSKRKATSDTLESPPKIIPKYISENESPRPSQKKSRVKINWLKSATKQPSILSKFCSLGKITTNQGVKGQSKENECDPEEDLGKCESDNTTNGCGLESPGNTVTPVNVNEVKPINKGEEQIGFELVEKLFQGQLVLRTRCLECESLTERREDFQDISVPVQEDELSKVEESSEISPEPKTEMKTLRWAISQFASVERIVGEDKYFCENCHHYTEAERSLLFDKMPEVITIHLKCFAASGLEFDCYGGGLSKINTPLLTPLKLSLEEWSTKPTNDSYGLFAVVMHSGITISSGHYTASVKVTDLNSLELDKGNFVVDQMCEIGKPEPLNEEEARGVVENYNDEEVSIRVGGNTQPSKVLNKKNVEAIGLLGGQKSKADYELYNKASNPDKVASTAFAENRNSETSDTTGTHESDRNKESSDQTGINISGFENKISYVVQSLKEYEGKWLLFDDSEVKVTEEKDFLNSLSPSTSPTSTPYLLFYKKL

Consider `Clc1nccc2c1ccc1ccccc12`, for which the result in [1], in experiment [2] and in experiment [8] was inactive. The Potency entry in experiment [3], in experiment [4], in experiment [5], in experiment [6], in experiment [9] and in experiment [10] was “inactive” each time. The Potency entry in [11], in experiment [12], in experiment [13], in [14], in experiment [15] and in experiment [16] was “inactive” in each case. Moreover, the activation in [7] was -6.94% (inactive).
In the case of `CC(=O)C(C)=O`, the result in [1], in experiment [2] and in experiment [8] was inactive. Further, the Potency entry in experiment [3], in [4], in experiment [6], in [17], in [9] and in [10] was “inactive” in each case. Besides, the Potency result in [11], in experiment [12], in experiment [13] and in experiment [14] was “inactive” throughout. The viability change in experiment [17] was -3.11%.
As for `O=C(O)C1=CCNCC1`, the outcome in experiment [1], in experiment [2] and in experiment [8] was inactive. Also, the Potency entry in [3], in experiment [4], in [6], in experiment [17], in experiment [9] and in [10] was “inactive” throughout. Further, the Potency entry in [11], in experiment [12], in [13], in experiment [14] and in experiment [16] was “inactive” throughout. The viability change in experiment [17] was found to be 7.14%.
`CC(=O)[C@H]1CCC2C3CC=C4C[C@@H](OS(=O)(=O)O)CC[C@]4(C)C3CC[C@@]21C` (stereo partly drawn): the result in experiment [1], in [2] and in [8] was inactive. In addition, the Potency entry in experiment [3], in [4], in [5], in experiment [6], in experiment [17] and in experiment [9] was “inactive” in each case. In addition, the Potency result in experiment [10], in experiment [11], in [12], in [13], in experiment [14] and in [16] was “inactive” throughout. Besides, the activation in experiment [7] was -0.125% (inactive). Besides, the viability change in [17] is 2.24%.
Take `COc1ccccc1N1CCN(CCCCN2C(=O)c3ccccc3C2=O)CC1`: the outcome in experiment [1] and in experiment [2] was inactive. The Potency result in experiment [3], in experiment [5], in experiment [6], in experiment [17], in experiment [9] and in experiment [10] was “inactive” throughout. Moreover, the Potency entry in [11], in experiment [12], in [13], in experiment [14], in [15] and in experiment [16] was “inactive” in each case. In experiment [4], the Potency is 10 µM (active). Besides, the activation in [7] is -3.44% (inactive). Also, in experiment [17], the viability change was determined as 4.76%.
In the case of `Cc1ccc([N+](=O)[O-])cc1S(=O)(=O)N(C)C`, the result in experiment [1], in [2] and in [8] was inactive. Besides, the Potency result in [3], in experiment [4], in experiment [5], in experiment [6], in experiment [9] and in experiment [10] was “inactive” in each case. Moreover, the Potency entry in [11], in [12], in [13], in experiment [14], in experiment [15] and in experiment [16] was “inactive” in each case. Moreover, the activation in experiment [7] is 1.19% (inactive) and 0.125% (inactive).
For `C=CCn1c(=O)c2c(nc(-c3ccc(S(=O)(=O)O)cc3)n2C)n(C)c1=O`, the outcome in [1], in experiment [2] and in experiment [8] was inactive. For the same molecule, the Potency result in [3], in experiment [4], in experiment [5], in [6], in [17] and in [9] was “inactive” in each case. Moreover, the Potency result in [10], in experiment [12], in [13], in experiment [14] and in experiment [16] was “inactive” throughout. Also, the activation in [7] was -0.312% (inactive). The viability change in [17] is 9.3%.
For `O=C1NC(=O)c2cc(Nc3ccccc3)c(Nc3ccccc3)cc21`, the result in [1], in [2] and in experiment [8] was inactive. For the same molecule, the Potency entry in [3], in experiment [4], in experiment [9], in experiment [10], in experiment [11] and in [12] was “inactive” throughout. The Potency result in experiment [13] and in [15] was “inactive” throughout. For the same molecule, in [6], the Potency was 13 µM (active).
